Inconclusive results are not listed. Active and inactive are the calls of the source. Calls come from the whole dose curve; as a rule, active = well fitted curve in the direction sought with a large enough effect; inconclusive = small, poorly fitted or top-dose-only effect, or another doubt; inactive = no such curve, though single readings can be large; an effect the other way counts as inactive or inconclusive.
Key:
[1] = Quantitative High-Throughput drug screen in 47 multiple myeloma cell lines against the NCATS MIPE library collection: VP6_DJ cell viability assay (AID 1919867); note: nearly all actives have a fitted effect of over 40% in size; note: potency is the fitted concentration of half-maximal effect
Procedure, shortened: (§1)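 MIPE 4.0 approved/investigational drugs; 500 cells/well; 48 h 37 °C humidified 5% CO2; CTG luminescence readout; DMSO = 100%, media = 0% viability.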

[2] = Quantitative High-Throughput drug screen in 47 multiple myeloma cell lines against the NCATS MIPE library collection: UTMC2_PLB cell viability assay (AID 1919868); settings: CellTiter-Glo ATP luminescence, 48 h; viability (% of DMSO control): at 45.8 µM (top of the series); note: nearly all actives have a fitted effect of over 55% in size; note: potency is the fitted concentration of half-maximal effect;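 for viability (% of DMSO control): 100% = DMSO-only wells and 0% = media-only wells without cells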
Procedure, shortened: as §1

[3] = Quantitative High-Throughput drug screen in 47 multiple myeloma cell lines against the NCATS MIPE library collection: PE2_PLB cell viability assay (AID 1919869); note: nearly all actives have a fitted effect of over 35% in size; note: potency is the fitted concentration of half-maximal effect
Procedure, shortened: as §1

[4] = Quantitative High-Throughput drug screen in 47 multiple myeloma cell lines against the NCATS MIPE library collection: PCM6_Riken cell viability assay (AID 1919870); note: nearly all actives have a fitted effect of over 30% in size; note: potency is the fitted concentration of half-maximal effect
Procedure, shortened: as §1

[5] = Quantitative High-Throughput drug screen in 47 multiple myeloma cell lines against the NCATS MIPE library collection: OPM2_DSMZ cell viability assay (AID 1919872); note: nearly all actives have a fitted effect of over 30% in size; note: potency is the fitted concentration of half-maximal effect
Procedure, shortened: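 Viability readout: CellTiter-Glo luminescence following 5 min room-temperature incubation with reagent. Prior exposure: 48 h, 37C, humidified 5% CO2, 500 cells per well.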

[6] = Quantitative High-Throughput drug screen in 47 multiple myeloma cell lines against the NCATS MIPE library collection: KMS28BM_JCRB cell viability assay (AID 1919874); note: nearly all actives have a fitted effect of over 35% in size; note: potency is the fitted concentration of half-maximal effect
Procedure, shortened: as §1

[7] = Quantitative High-Throughput drug screen in 47 multiple myeloma cell lines against the NCATS MIPE library collection: RPMI8226_ATCC cell viability assay (AID 1919871); note: nearly all actives have a fitted effect of over 30% in size; note: potency is the fitted concentration of half-maximal effect
Procedure, shortened: as §1

[8] = Quantitative High-Throughput drug screen in 47 multiple myeloma cell lines against the NCATS MIPE library collection: KMS11_JCRBsus cell viability assay (AID 1919873); note: nearly all actives have a fitted effect of over 50% in size; note: potency is the fitted concentration of half-maximal effect
Procedure, shortened: as §1

[9] = molecular target: Cytochrome P450 3A4 (Homo sapiens) (UniProt P08684); experiment: qHTS for inhibitors of CYP3A4 against the NCATS DSHEA and TCM libraries (AID 1919971);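 note: % is set by controls: 0 for no effect and ±100 for the full control effect; inhibition lowers luminescence from luciferin made by CYP3A4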
Procedure, shortened: (§2)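 Read-out is luminescence after P450-Glo detection (30 min, RT). Before that: 15 min compound–enzyme preincubation, then 30-45 min reaction with 1x NADPH regeneration solution, substrate concentration isoform-specific.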

[10] = molecular target: Cytochrome P450 2D6 (Homo sapiens) (UniProt P10635); experiment: qHTS for inhibitors of CYP2D6 against the NCATS DSHEA and TCM libraries (AID 1919972); note: % is set by controls: 0 for no effect and ±100 for the full control effect
Procedure, shortened: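 Luminescent P450-Glo read-out of CYP2D6 turnover of a luciferin substrate after NADPH-driven reaction of 30-45 min at room temperature. Compounds were first preincubated 15 min with enzyme at titrated concentrations; quinidine was the intraplate control.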

[11] = molecular target: Cytochrome P450 2C9 (Homo sapiens) (UniProt P11712); experiment: qHTS for inhibitors of CYP2C9 against the NCATS DSHEA and TCM libraries (AID 1919973);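 note: luminogenic pro-luciferin CYP2C9 substrate turned into luciferin with NADPH regeneration; % is set by controls: 0 for no effect and ±100 for the full control effect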
Procedure, shortened: as §2

[12] = molecular target: Cytochrome P450 2C19 (Homo sapiens) (UniProt P33261); experiment: qHTS for inhibitors of CYP2C19 against the NCATS DSHEA and TCM libraries (AID 1919974);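 note: luminescence from luciferin released by CYP2C19 oxidation of a pro-luciferin substrate; % is set by controls: 0 for no effect and ±100 for the full control effect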
Procedure, shortened: as §2

[13] = KB-3-1 P-gp reporter qHTS against the NCATS DSHEA and TCM libraries (AID 1919975); note: 0% is about no effect
Procedure, shortened: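 CellTiter-Glo luminescence viability readout; KB-3-1 parental cells, 500/well, attached ~4 h, then compound for ~72 h, 37C, 5% CO2. Bortezomib intraplate control.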

[14] = molecular target: Cytochrome P450 1A2 (Homo sapiens) (UniProt P05177); experiment: qHTS for inhibitors of CYPIA2 against the NCATS DSHEA and TCM libraries (AID 1919976);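 note: light from luciferin formed by CYP1A2 from a pro-luciferin substrate; % is set by controls: 0 for no effect and ±100 for the full control effect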
Procedure, shortened: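 CYP1A2 + luciferin substrate, 100 mM KPO4-type buffer; cmpd 15 min RT; 1x NADPH regen, 30-45 min RT dark; detection reagent 30 min RT; luminescence. Minus-enzyme wells as background; furafylline intraplate control.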

[15] = qHTS Counterscreen for compound interference against the NCATS DSHEA and TCM libraries (AID 1919978); settings: firefly luciferase detection reagent interference, luminescence;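 note: compounds preincubated with 1 µM D-luciferin or buffer before detection reagent; % of control where 0% means no effect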
Procedure, shortened: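 Luminescence counterscreen for detection-kit interference: compounds at 19.5 nM–39.8 uM final, 15 min RT with 1 uM D-luciferin or buffer only; detection reagent added, 30 min RT, then read.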

[16] = Dual reporter qHTS for agonist of Pregnane X Receptor (hPXR) against the NCATS DSHEA and TCM libraries: Fluorescence readout (AID 1920058); note: 0% is about no effect
Procedure, shortened: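 HepG2 hPXR-Luc, 2000 cells/well, 5 h attach; cpds ~24 h, 37 °C/5% CO2; CellTiter-Fluor 1 h; fluor. Ex/Em 405/540 nm = viability.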

[17] = molecular target: Nuclear receptor subfamily 1 group I member 2 (Homo sapiens) (UniProt O75469); experiment: Dual reporter qHTS for agonist of Pregnane X Receptor (hPXR) against the NCATS DSHEA and TCM libraries: Luminescence readout (AID 1920059); note: 0% is about no effect
Procedure, shortened: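 hPXR-LucHepG2 cells in phenol red-free DMEM with 5% charcoal-stripped FBS, 2000 cells/well, attached 5 h, then exposed 24 h at 37C to compounds; rifampicin as positive agonist control (2.8 nM–92 uM). Luciferase luminescence read.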

[18] = molecular target: Nuclear receptor subfamily 1 group I member 2 (Homo sapiens) (UniProt O75469); experiment: Dual reporter qHTS for antagonist of Pregnane X Receptor (hPXR) against the NCATS DSHEA and TCM libraries: Luminescence Readout (AID 1920060);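 note: HepG2 cells carrying hPXR luciferase reporter stimulated with rifampicin at 2 µM; 0% is about no effect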
Procedure, shortened: (§3)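 Antagonist mode: rifampicin 2 uM final co-added with compounds to hPXR-LucHepG2 cells for 24 h at 37C. Viability by CellTiter-Fluor, Ex/Em 405/540 nm, 1 h; reporter by ONE-Glo luminescence.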

[19] = Dual reporter qHTS for antagonist of Pregnane X Receptor (hPXR) against the NCATS DSHEA and TCM libraries: Fluorescence Readout (AID 1920061); note: 0% is about no effect
Procedure, shortened: as §3

Nuclear receptor subfamily 1 group I member 2 (Homo sapiens), sequence (O75469 whole entry, looked up): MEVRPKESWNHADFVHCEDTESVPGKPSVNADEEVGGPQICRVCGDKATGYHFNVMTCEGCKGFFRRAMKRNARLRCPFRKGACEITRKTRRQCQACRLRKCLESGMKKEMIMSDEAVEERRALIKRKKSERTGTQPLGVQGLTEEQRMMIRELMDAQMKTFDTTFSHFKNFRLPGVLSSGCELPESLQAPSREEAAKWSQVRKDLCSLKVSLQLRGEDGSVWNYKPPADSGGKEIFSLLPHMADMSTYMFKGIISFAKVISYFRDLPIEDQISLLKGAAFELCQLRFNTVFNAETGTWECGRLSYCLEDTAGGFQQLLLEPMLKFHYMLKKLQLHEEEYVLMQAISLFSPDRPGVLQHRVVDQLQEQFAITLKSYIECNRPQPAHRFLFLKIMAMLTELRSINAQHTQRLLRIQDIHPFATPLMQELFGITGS
Cytochrome P450 2C9 (Homo sapiens), sequence (P11712 whole entry, looked up): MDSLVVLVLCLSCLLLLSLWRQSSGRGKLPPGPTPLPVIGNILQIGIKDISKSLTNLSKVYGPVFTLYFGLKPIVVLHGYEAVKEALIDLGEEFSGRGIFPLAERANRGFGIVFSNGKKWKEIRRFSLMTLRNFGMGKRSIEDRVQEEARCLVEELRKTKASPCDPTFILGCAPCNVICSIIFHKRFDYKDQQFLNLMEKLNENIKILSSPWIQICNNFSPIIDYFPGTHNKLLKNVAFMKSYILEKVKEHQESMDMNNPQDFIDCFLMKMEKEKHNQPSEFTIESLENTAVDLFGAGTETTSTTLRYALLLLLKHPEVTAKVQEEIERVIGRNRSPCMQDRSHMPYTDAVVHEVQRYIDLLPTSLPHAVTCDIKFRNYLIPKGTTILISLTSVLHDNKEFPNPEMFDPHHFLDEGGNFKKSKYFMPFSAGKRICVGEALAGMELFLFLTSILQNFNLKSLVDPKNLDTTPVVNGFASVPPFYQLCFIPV
Cytochrome P450 2D6 (Homo sapiens), sequence (P10635 whole entry, looked up): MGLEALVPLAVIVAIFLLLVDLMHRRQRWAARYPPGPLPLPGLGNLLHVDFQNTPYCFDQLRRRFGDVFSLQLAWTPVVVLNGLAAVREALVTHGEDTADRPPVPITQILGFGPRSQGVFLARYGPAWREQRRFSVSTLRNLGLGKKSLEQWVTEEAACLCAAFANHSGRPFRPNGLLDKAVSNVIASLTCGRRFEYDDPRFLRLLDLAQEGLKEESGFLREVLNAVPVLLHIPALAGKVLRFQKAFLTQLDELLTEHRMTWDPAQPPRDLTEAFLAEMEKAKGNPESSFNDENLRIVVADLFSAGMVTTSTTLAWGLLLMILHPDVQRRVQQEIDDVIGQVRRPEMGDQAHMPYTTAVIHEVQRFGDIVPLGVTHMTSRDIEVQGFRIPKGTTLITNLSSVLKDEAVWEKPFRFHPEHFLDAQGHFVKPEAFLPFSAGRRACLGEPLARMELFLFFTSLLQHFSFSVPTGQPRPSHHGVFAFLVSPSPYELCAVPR
Cytochrome P450 3A4 (Homo sapiens), sequence (P08684 whole entry, looked up, canonical isoform): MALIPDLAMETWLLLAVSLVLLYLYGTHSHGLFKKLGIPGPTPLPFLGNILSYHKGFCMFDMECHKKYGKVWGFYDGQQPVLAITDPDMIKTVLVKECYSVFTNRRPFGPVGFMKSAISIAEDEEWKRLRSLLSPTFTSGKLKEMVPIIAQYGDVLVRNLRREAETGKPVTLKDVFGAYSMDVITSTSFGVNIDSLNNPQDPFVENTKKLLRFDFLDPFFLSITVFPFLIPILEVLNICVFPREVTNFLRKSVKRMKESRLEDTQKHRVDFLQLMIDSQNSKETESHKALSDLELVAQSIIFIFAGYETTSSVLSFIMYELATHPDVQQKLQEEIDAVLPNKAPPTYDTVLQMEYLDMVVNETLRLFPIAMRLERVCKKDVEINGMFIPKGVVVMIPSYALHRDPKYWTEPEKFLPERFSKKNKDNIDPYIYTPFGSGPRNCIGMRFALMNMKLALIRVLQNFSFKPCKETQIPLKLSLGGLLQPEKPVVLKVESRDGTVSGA
Cytochrome P450 1A2 (Homo sapiens), sequence (P05177 whole entry, looked up): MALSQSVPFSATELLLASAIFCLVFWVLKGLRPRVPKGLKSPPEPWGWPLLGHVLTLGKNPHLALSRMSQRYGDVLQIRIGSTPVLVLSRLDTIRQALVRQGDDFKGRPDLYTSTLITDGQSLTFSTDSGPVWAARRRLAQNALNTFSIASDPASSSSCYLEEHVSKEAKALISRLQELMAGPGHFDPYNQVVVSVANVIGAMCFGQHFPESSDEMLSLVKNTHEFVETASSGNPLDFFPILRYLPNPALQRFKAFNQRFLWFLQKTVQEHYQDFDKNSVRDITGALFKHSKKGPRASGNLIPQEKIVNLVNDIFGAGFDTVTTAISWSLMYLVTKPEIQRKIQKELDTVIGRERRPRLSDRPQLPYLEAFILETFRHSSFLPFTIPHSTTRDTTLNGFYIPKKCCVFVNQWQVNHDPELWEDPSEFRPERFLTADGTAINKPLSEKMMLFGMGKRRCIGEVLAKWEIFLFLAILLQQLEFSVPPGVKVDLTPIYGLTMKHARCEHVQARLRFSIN
Cytochrome P450 2C19 (Homo sapiens), sequence (P33261 whole entry, looked up): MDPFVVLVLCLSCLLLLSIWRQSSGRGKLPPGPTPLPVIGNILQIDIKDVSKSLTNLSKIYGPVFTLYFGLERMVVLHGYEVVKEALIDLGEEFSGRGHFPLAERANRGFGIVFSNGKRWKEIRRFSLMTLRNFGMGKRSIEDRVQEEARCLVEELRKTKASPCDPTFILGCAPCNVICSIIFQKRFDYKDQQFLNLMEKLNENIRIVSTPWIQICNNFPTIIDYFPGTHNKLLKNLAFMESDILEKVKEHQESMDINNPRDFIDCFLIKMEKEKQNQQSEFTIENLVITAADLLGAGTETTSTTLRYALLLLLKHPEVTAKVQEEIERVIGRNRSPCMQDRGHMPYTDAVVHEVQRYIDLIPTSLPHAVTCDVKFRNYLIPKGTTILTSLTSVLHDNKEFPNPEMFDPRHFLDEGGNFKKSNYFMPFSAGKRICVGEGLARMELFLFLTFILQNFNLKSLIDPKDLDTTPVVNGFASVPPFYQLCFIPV

C[C@@H](N)c1ccc(C(=O)Nc2ccnc3[nH]ccc23)cc1
active: Potency [1] 26.4 µM | Potency [2] 16.6 µM | Potency [3] 26.4 µM | Potency [4] 16.6 µM | Potency [6] 23.5 µM
inactive: Potency [5]

COC(=O)Nc1ccc(-c2nc(N3CCOCC3)c3cnn(C4CCN(C(=O)OC)CC4)c3n2)cc1
active: Potency [1] 0.148 µM | Potency [2] 0.059 µM | Potency [3] 0.332 µM | Potency [4] 1.87 µM | Potency [7] 0.332 µM | Potency [5] 2.35 µM | Potency [8] 0.166 µM | Potency [6] 0.59 µM

CC(C)C[C@H](NC(=O)c1cc2ccccc2s1)C(=O)N1CCN(C(=O)[C@H](CO)NS(=O)(=O)c2ccc(Cl)cc2Cl)CC1
active: Potency [1] 18.7 µM | Potency [3] 23.5 µM | Potency [4] 23.5 µM | Potency [8] 20.9 µM | Potency [6] 20.9 µM

C[C@H]1COC2=C1C(=O)C(=O)c1c2ccc2c1CCCC2(C)C
inactive: Potency [6]
active: Potency [1] 16.6 µM | Potency [2] 9.35 µM | Potency [3] 26.4 µM

CC(=O)Nc1cccc(-n2c(=O)n(C3CC3)c(=O)c3c(Nc4ccc(I)cc4F)n(C)c(=O)c(C)c32)c1
active: Potency [3] 0.296 µM | Potency [7] 1.66 µM
inactive: Potency [1]

OC[C@H]1O[C@@H](Oc2ccc(O)cc2)[C@H](O)[C@@H](O)[C@H]1O
active: Potency [1] 7.43 µM | Potency [2] 9.35 µM
inactive: Potency [4] | Potency [7] | Potency [5] | Potency [6]

COc1cc2nc(-c3cc(F)ccc3O)nc(N[C@@H]3CNC[C@@H]3C(C)(C)O)c2cc1OC
active: Potency [1] 5.26 µM | Potency [3] 7.43 µM | Potency [4] 2.96 µM | Potency [7] 23.5 µM | Potency [5] 16.6 µM | Potency [8] 5.26 µM | Potency [6] 4.18 µM

CCNC(=O)CCCC=CC[C@@H]1[C@H](C=CC(O)CCc2ccccc2)[C@@H](O)C[C@@H]1O (some centres not stated)
active: Potency [7] 16.6 µM | Potency [6] 3.32 µM
inactive: Potency [1] | Potency [2] | Potency [3] | Potency [4]

CN1CCN2c3ncccc3Cc3ccccc3C2C1 (configuration not stated)
inactive: Potency [1] | Potency [2] | Potency [3] | Potency [4] | Potency [7] | Potency [5] | Potency [8] | Potency [6]

CN1[C@H]2CC[C@H]1CC(OC(=O)c1c[nH]c3ccccc13)C2 (some centres not stated)
active: Potency [1] 8.33 µM | Potency [4] 6.62 µM
inactive: Potency [2] | Potency [3] | Potency [7] | Potency [5]

CCC(c1ccc(O)cc1)C(CC)c1ccc(O)cc1 (configuration not stated)
inactive: Potency [1] | Potency [3] | Potency [7] | Potency [5]

Oc1cc(O)cc(C=Cc2ccc(O)c(O)c2)c1
active: Potency [1] 10.5 µM | Potency [3] 4.18 µM | Potency [4] 10.5 µM

CCC(=C(c1ccc(O)cc1)c1ccc(OCCNC)cc1)c1ccccc1
active: Potency [1] 13.2 µM | Potency [2] 9.35 µM | Potency [4] 23.5 µM | Potency [7] 26.4 µM | Potency [8] 8.33 µM | Potency [6] 23.5 µM

CN(C(Cc1ccc(OS(=O)(=O)c2cccc3cnccc23)cc1)C(=O)N1CCN(c2ccccc2)CC1)S(=O)(=O)c1cccc2cnccc12 (configuration not stated)
active: Potency [1] 3.72 µM | Potency [2] 6.62 µM | Potency [7] 5.26 µM

C[C@H](CCC(=O)O)[C@H]1CC[C@H]2[C@H]3[C@@H](CC[C@]12C)[C@@]1(C)CC[C@@H](O)C[C@H]1C[C@@H]3O
active: Potency [1] 20.9 µM | Potency [5] 6.62 µM
inactive: Potency [2] | Potency [3] | Potency [8]

NC[C@H]1O[C@H](O[C@@H]2[C@@H](O)[C@@H](O[C@H]3O[C@H](CO)[C@@H](O)[C@H](N)[C@@H]3O)[C@H](N)C[C@@H]2N)[C@H](O)[C@@H](O)[C@H]1O
inactive: Potency [3] | Potency [4] | Potency [7] | Potency [5] | Potency [8] | Potency [6]
active: Potency [1] 16.6 µM

CNC(=O)c1cc(Oc2ccc(NC(=O)Nc3ccc(Cl)c(C(F)(F)F)c3)c(F)c2)ccn1
active: Potency [1] 2.96 µM | Potency [2] 3.72 µM | Potency [3] 3.32 µM | Potency [5] 18.7 µM | Potency [8] 14.8 µM

CC(C)C[C@@H](C(=O)N[C@H](C(=O)OC1CCCC1)c1ccccc1)[C@H](O)C(=O)NO
active: Potency [1] 16.6 µM | Potency [2] 16.6 µM | Potency [3] 29.6 µM | Potency [4] 18.7 µM | Potency [8] 18.7 µM | Potency [6] 20.9 µM

CN(C)CC[C@H](CSc1ccccc1)Nc1ccc(S(=O)(=O)NC(=O)c2ccc(N3CCN(Cc4ccccc4-c4ccc(Cl)cc4)CC3)cc2)cc1[N+](=O)[O-]
active: Potency [1] 2.64 µM | Potency [2] 1.18 µM | Potency [3] 1.48 µM | Potency [4] 0.0526 µM | Potency [7] 4.18 µM | Potency [5] 16.6 µM | Potency [6] 1.87 µM

OC[C@H]1O[C@@H](OCCc2ccc(O)cc2)[C@H](O)[C@@H](O)[C@H]1O
active: Potency [1] 0.662 µM
inactive: Potency [3] | Potency [4] | Potency [7] | Potency [5] | Potency [8] | outcome [9] | outcome [10] | Potency [11] | Potency [12] | outcome [13] | outcome [14] | max response [15] 1.11% | Potency [16] | Potency [17] | outcome [18] | outcome [19]

Reference: PubChem BioAssay (NCATS)
